Source: PubChem BioAssay (Tox21)
Values without a mark were called inactive. Records with an inconclusive call do not appear. Where a call stands in place of a potency, no number is given. Active and inactive are the calls of the source. Unless noted, calls come from the whole dose curve.

Columns and labels:
[1] = Nuclear factor erythroid 2-related factor 2/antioxidant responsive element (Nrf2/ARE) small molecule agonists: qHTS cell viability counter screen in human keratinocytes (AID 1919968; active = well fitted curve in the direction sought with a large enough effect in the repeat runs; an effect the other way counts as inactive or inconclusive; note: nearly all actives have a fitted effect of over 55% in size)
Summary of the method: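 Measured as CellTiter-Fluor fluorescence, this readout tracks cytotoxicity in the same wells as the ARE-luciferase screen. HaCaT reporter cells (1,500/well) received compounds after a 5 h pre-incubation and were exposed for 23 h.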

[2] = Nuclear factor erythroid 2-related factor 2/antioxidant responsive element (Nrf2/ARE) small molecule agonists: luciferase reporter gene qHTS assay in human keratinocytes (AID 1919969); note: nearly all actives have a fitted effect of over 35% in size; note: potency is the fitted concentration of half-maximal effect
[3] = target: Gonadotropin-releasing hormone receptor (Homo sapiens) (UniProt P30968); test: Human gonadotropin-releasing hormone receptor (GnRHR) small molecule agonists, calcium flux assay in GnRHR-HEK293 cells (AID 1920063); note: nearly all actives have a fitted effect of over 35% in size
Summary of the method: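 Fluorescence kinetics (480 nm excitation, 540 nm emission; 3 min, 1 s steps) report calcium mobilisation in human GnRHR-HEK293 cells in agonist mode. Dye incubation: 1 h, 37 C.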

[4] = target: KiSS-1 receptor (Homo sapiens) (UniProt Q969F8); test: Human kisspeptin (KISS1R) small molecule agonists, calcium flux assay in KISS1R-HEK293 cells (AID 1920064; active = well fitted curve in the direction sought with a large enough effect in the repeat runs; an effect the other way counts as inactive or inconclusive)
Summary of the method: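 Measures KISS1R agonism through calcium-sensitive dye fluorescence in stably transfected HEK293 cells, read for 3 min after pin-tool compound delivery; 15-point titrations in triplicate.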

[5] = G protein-coupled receptor (GPCR) small molecule agonists, calcium flux assay: HEK293 wild type cell line counter screen (AID 1920065)
Summary of the method: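 Readout: fluorescence at 480 nm excitation/540 nm emission, sampled at 1 s intervals for 3 min. Cells had been cultured 18 h, then dye-loaded 1 h at 37 C before compound or ATP addition.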

[6] = p53 small molecule agonists, cell-based qHTS assay with human liver microsomes: qHTS cell viability counter screen (AID 1963579); note: nearly all actives have a fitted effect of over 45% in size
Summary of the method: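 p53RE-bla cells (4,000/well) were pre-incubated 5 h at 37 C, then given compounds in DMSO plus human liver microsomes (0.5 mg/mL final) and NADPH (0.5 mg/mL final) for 16 h at 37 C. Viability was read by CellTiter-Glo luminescence.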

[7] = p53 small molecule agonists, cell-based qHTS assay with rat liver microsomes: qHTS cell viability counter screen (AID 1963580); note: nearly all actives have a fitted effect of over 45% in size
Summary of the method: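 HCT-116 p53RE-bla, 4,000 cells/well, 5 h pre-incubation; cpd + rat liver microsomes 0.5 mg/mL + NADPH 0.5 mg/mL (final); 16 h, 37 C; CellTiter-Glo, 30 min RT; luminescence.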

[8] = p53 small molecule agonists, cell-based qHTS assay: qHTS cell viability counter screen (AID 1963581); note: nearly all actives have a fitted effect of over 45% in size
Summary of the method: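 In the same plates used for the p53 bla reporter, HCT-116 cells given compounds for 16 h at 37 C received CellTiter-Glo; luminescence was recorded 30 min later at room temperature.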

[9] = target: 5-hydroxytryptamine receptor 2A (Homo sapiens) (UniProt P28223); test: 5-hydroxytryptamine receptor 2A (HTR2A) small molecule antagonists, cell-based qHTS assay (AID 1963586); note: nearly all actives have a fitted effect of over 45% in size
Summary of the method: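 Antagonist-mode intracellular calcium assay: DOI (4 nM) added after 5 min compound pre-incubation at room temperature to dye-loaded HTR2A-CHO cells. Fluorescence followed for 3 min, sampled every second.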

[10] = target: 5-hydroxytryptamine receptor 2A (Homo sapiens) (UniProt P28223); test: 5-hydroxytryptamine receptor 2A (HTR2A) small molecule agonists, cell-based qHTS assay (AID 1963587); note: nearly all actives have a fitted effect of over 30% in size
Summary of the method: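 Kinetic calcium-flux fluorescence (2 min, 1 sec intervals) after compound addition in agonist mode. HTR2A-CHO cells were cultured 18 h, then dye-loaded 1 h at 37 C.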

[11] = target: Muscarinic acetylcholine receptor M1 (Homo sapiens) (UniProt P11229); test: Cholinergic receptor muscarinic 1 (CHRM1) small molecule agonists, cell-based qHTS assay (AID 1963589); note: nearly all actives have a fitted effect of over 35% in size
Summary of the method: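 Each compound was tested at 15 concentrations across three independent runs on dye-loaded CHO cells stably expressing human CHRM1, reading intracellular calcium fluorescence kinetically at 1 sec intervals.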

[12] = cAMP Responsive Elements (CRE) small molecule agonists, cell-based qHTS assay (AID 1963590)
Summary of the method: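 Cell line: CRE-bla HEK 293T; medium DMEM/10% dialyzed FBS/0.1 mM NEAA/1 mM pyruvate/25 mM HEPES; 3 h compound exposure; beta-lactamase FRET readout after 2 h substrate loading at RT.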

[13] = cAMP Responsive Elements (CRE) small molecule antagonists, cell-based qHTS assay (AID 1963591; active = well fitted inhibition curve with a large enough effect in the signal ratio in the repeat runs, not every such curve was filed as active; the % refers to the signal ratio)
Summary of the method: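 Inhibition of NKH477-driven (0.25 uM final) CRE-beta-lactamase signal in HEK293T cells, 3 h compound exposure at 37 °C, detected by FRET substrate fluorescence.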

[14] = target: Beta-2 adrenergic receptor (Homo sapiens) (UniProt P07550); test: Adrenergic beta2 receptor (ADRB2) small molecule antagonists, cell-based qHTS assay (AID 1963592); note: series mostly up to about 92 µM; nearly all actives have a fitted effect of over 50% in size
Summary of the method: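 Cells (CHO, stable ADRB2 overexpression) incubated 18-20hr at 37C; compounds added from DMSO; agonist mix (1nM isoproterenol, 100uM IBMX, 25uM Ro-20-1724) added; 0.5hr RT; d2-cAMP and anti-cAMP-cryptate added; 1hr RT; 665/615 nm read.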

[15] = target: D(2) dopamine receptor (Homo sapiens) (UniProt P14416); test: Dopamine D2 receptor (DRD2) small molecule antagonists, cell-based qHTS assay (AID 1963595; active = well fitted inhibition curve with a large enough effect in the signal ratio in the repeat runs, with a control signal flat; the % refers to the signal ratio)
Summary of the method: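 Human DRD2 antagonist qHTS measuring cAMP by HTRF. The cells are exposed to compound for 10 min, then to NKH477 (200 nM) and quinpirole (12 nM) for 30 min at RT, with Ro20-1724 (0.1 mM) present throughout.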

[16] = target: Muscarinic acetylcholine receptor M1 (Homo sapiens) (UniProt P11229); test: Cholinergic receptor muscarinic 1 (CHRM1) small molecule antagonists, cell-based qHTS assay (AID 1963588); note: nearly all actives have a fitted effect of over 40% in size
Summary of the method: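 CHRM1-CHO calcium-flux assay, antagonist mode. Cells were seeded 18 h, dye-loaded 1 h at 37 C and given compound for 5 min at RT, then acetylcholine was added at 50nM. FDSS fluorescence was read 3 min; 15 concentrations, three runs.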

[17] = target: Beta-2 adrenergic receptor (Homo sapiens) (UniProt P07550); test: Adrenergic beta2 receptor (ADRB2) small molecule agonists, cell-based qHTS assay (AID 1963593);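 note: CHO cells stably overexpressing human ADRB2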
Summary of the method: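 CHO cells stably over-expressing ADRB2 were plated overnight at 37C, then dosed with compounds plus a stimulation mix containing 100uM IBMX and 25uM Ro-20-1724 for 0.5hr at room temperature. cAMP was measured by HTRF competition, 1hr.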

[18] = target: D(2) dopamine receptor (Homo sapiens) (UniProt P14416); test: Dopamine D2 receptor (DRD2) small molecule agonists, cell-based qHTS assay (AID 1963594); note: nearly all actives have a fitted effect of over 35% in size
Summary of the method: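 cAMP accumulation in DRD2-HEK293 cells measured by HTRF after 1 h detection; compounds added 10 min before NKH477 (200nM […]) forskolin-analogue stimulation, 30 min at room temperature, with Ro20-1724 present at 0.1 mM final.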

Chain of Muscarinic acetylcholine receptor M1 (Homo sapiens) (P11229 whole entry, looked up): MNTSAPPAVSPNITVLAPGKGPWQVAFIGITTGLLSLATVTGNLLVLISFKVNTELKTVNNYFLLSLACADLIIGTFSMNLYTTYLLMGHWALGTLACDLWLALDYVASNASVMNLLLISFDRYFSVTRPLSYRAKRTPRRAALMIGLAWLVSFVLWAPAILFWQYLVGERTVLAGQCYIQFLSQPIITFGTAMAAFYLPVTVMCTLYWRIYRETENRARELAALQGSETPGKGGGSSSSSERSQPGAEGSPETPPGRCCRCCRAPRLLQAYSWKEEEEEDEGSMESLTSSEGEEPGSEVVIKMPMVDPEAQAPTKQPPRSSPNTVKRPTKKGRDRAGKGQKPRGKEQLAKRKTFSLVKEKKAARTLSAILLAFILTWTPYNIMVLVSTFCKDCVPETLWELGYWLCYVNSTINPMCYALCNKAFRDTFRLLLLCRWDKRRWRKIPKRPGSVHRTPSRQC
Chain of 5-hydroxytryptamine receptor 2A (Homo sapiens) (P28223 whole entry, looked up): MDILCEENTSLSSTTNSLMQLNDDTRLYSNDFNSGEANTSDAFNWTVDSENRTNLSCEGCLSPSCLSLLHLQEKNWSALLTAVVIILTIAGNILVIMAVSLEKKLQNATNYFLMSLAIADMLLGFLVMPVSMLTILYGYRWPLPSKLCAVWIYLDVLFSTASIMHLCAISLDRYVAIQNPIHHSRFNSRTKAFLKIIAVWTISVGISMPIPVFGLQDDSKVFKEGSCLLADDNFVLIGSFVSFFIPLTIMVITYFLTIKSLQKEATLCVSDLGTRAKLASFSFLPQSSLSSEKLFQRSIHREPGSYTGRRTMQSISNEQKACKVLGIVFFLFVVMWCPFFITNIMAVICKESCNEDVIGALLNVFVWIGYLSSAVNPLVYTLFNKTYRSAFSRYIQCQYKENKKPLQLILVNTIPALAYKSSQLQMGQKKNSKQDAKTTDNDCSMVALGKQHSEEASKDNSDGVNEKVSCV
Chain of D(2) dopamine receptor (Homo sapiens) (P14416 whole entry, looked up): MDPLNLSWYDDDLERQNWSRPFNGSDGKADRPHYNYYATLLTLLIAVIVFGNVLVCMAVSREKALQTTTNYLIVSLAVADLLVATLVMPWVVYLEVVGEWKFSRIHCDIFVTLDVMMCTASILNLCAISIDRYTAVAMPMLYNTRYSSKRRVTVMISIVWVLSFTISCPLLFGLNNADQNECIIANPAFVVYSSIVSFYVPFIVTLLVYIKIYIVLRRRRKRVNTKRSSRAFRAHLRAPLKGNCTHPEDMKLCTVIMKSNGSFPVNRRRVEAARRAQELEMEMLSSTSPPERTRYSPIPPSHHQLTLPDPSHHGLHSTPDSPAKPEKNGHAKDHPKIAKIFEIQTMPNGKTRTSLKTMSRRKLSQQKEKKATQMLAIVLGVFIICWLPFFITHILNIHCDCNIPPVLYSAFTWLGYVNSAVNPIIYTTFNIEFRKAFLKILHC
Chain of KiSS-1 receptor (Homo sapiens) (Q969F8 whole entry, looked up): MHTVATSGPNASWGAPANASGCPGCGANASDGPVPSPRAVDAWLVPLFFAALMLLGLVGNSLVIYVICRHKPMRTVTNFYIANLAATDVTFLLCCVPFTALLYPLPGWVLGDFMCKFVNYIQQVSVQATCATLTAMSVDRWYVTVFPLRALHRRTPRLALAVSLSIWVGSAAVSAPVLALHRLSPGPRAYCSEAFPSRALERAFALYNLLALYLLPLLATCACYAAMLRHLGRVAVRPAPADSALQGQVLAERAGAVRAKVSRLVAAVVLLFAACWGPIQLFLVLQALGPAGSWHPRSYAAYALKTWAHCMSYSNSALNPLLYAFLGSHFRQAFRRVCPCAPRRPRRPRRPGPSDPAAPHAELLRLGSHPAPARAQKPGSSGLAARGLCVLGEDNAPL
Chain of Beta-2 adrenergic receptor (Homo sapiens) (P07550 whole entry, looked up): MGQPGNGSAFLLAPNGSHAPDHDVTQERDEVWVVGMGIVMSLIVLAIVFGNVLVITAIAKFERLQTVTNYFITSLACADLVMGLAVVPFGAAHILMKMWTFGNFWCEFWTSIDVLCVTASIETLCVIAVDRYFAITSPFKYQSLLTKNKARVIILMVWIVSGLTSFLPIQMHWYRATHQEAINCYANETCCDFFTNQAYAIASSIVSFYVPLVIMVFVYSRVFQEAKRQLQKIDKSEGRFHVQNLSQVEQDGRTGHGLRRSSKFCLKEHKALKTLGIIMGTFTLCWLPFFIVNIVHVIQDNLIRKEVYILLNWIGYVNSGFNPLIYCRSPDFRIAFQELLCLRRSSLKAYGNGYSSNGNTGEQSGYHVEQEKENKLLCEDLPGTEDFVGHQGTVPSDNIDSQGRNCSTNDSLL
Chain of Gonadotropin-releasing hormone receptor (Homo sapiens) (P30968 whole entry, looked up): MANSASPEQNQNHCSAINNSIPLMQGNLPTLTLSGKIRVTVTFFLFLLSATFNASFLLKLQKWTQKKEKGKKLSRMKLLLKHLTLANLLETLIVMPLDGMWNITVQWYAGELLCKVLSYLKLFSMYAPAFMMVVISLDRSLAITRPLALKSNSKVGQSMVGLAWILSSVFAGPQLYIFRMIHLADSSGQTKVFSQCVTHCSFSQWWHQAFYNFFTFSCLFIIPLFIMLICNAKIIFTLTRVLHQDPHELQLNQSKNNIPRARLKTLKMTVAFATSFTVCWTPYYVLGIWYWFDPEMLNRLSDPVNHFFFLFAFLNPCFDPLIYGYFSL

Row | Compound | Potency [1] | Potency [2] | Potency [3] | Potency [4] | Potency [5] | Potency [6] | Potency [7] | Potency [8] | Potency [9] | Potency [10] | Potency [11] | Potency [12] | Potency [13] | Potency [14] | Potency [15] | Potency [16] | Potency [17] | Potency [18]
1 | O=C1c2cccc3c2[C@H](CCC3)CN1[C@@H]1CN2CCC1CC2 | inactive | inactive | inactive | inactive | inactive | inactive | inactive | inactive | inactive | inactive | inactive | inactive | inactive | inactive | inactive |  |  | 
2 | CCC(C)C(C)=O (stereo not drawn) | inactive | inactive | inactive | inactive | inactive | inactive | inactive | inactive | inactive |  | inactive | inactive | inactive | inactive | inactive | inactive | inactive | inactive
3 | CCCCC(CC)COC(=O)c1ccccc1 (stereo not drawn) | inactive | inactive | inactive | inactive | inactive | inactive | inactive | inactive | inactive | inactive |  | inactive | inactive | inactive | inactive | inactive |  | inactive
4 | O=c1oc2cc(O)ccc2c2oc3cc(O)ccc3c12 | inactive | 29.4 µM (active) | inactive | inactive | inactive | inactive | inactive | inactive | inactive | inactive | inactive |  |  |  | inactive | inactive |  | 
5 | CC1=CC(=O)CCC1 | inactive | inactive | inactive | inactive | inactive | inactive | inactive | inactive | inactive |  | inactive | inactive | inactive | inactive | inactive | inactive |  | inactive
6 | OC[C@H]1O[C@@H]2O[C@H]3[C@H](O)[C@@H](O)[C@@H](O[C@H]4[C@H](O)[C@@H](O)[C@@H](O[C@H]5[C@H](O)[C@@H](O)[C@@H](O[C@H]6[C@H](O)[C@@H](O)[C@@H](O[C@H]7[C@H](O)[C@@H](O)[C@@H](O[C@H]8[C@H](O)[C@@H](O)[C@@H](O[C@H]9[C@H](O)[C@@H](O)[C@@H](O[C@H]1[C@H](O)[C@H]2O)O[C@@H]9CO)O[C@@H]8CO)O[C@@H]7CO)O[C@@H]6CO)O[C@@H]5CO)O[C@@H]4CO)O[C@@H]3CO | inactive | inactive | inactive | inactive | inactive | inactive | inactive | inactive | inactive | inactive | inactive | inactive | inactive | inactive | inactive |  | inactive | inactive
7 | CCOC(=O)CC(=O)c1ccccc1 | inactive | inactive | inactive | inactive | inactive | inactive | inactive | inactive | inactive | inactive |  | inactive |  | inactive | inactive | inactive |  | inactive
8 | C=C(C)C(=O)OCCOP(=O)(O)OCCOC(=O)C(=C)C | inactive | inactive | inactive | inactive | inactive | inactive | inactive | inactive | inactive | inactive | inactive | inactive | inactive | inactive | inactive |  | inactive | inactive
9 | CCN(CC)CC1CCCCN1CC(=O)N1c2ccccc2C(=O)Nc2cccnc21 (stereo not drawn) | inactive | inactive | inactive | inactive | inactive | inactive | inactive | inactive | inactive | inactive |  | inactive | inactive | inactive | inactive | inactive | inactive | inactive
10 | CC(CCO)CCCC(C)(C)O (stereo not drawn) | inactive | inactive | inactive | inactive | inactive | inactive | inactive | inactive | inactive | inactive | inactive | inactive | inactive | inactive | inactive |  |  | inactive
11 | CC1=C(O)C(=O)CO1 | inactive | inactive | inactive | inactive | inactive | inactive | inactive | inactive | inactive | inactive |  | inactive | inactive | inactive | inactive |  | inactive | inactive
12 | CCOC(=O)CC(C)C | inactive | inactive | inactive | inactive | inactive | inactive | inactive | inactive | inactive | inactive |  | inactive | inactive | inactive | inactive | inactive |  | inactive
13 | CN(C)CCOC(=O)C(c1ccccc1)C1(O)CCCC1 (stereo not drawn) | inactive | inactive | inactive | inactive | inactive | inactive | inactive | inactive | inactive | inactive | inactive | inactive | inactive | inactive | inactive |  |  | 
14 | CCCC(=O)OCCC(C)CCC=C(C)C (stereo not drawn) | inactive | inactive | inactive | inactive | inactive | inactive | inactive | inactive | inactive | inactive | inactive |  | inactive | inactive |  |  | inactive | inactive
15 | CCCCOC(=O)CCCCC(=O)OCCCC | inactive | inactive | inactive | inactive | inactive | inactive | inactive | inactive | inactive |  | inactive | inactive | inactive | inactive | inactive | inactive |  | inactive
16 | OC1CCCCC1c1ccccc1 (stereo not drawn) | inactive | inactive | inactive | inactive | inactive | inactive | inactive | inactive | inactive | inactive | inactive | inactive | inactive | inactive | inactive |  |  | inactive
